High-throughput results (PubChem)
Sampled rows, rich in hits. Any-hit rate of the full collection: about 2%.
M4 ag – CHRM4 agonism in calcium assay; AID 624127; P08173; CHO-K1 hM4/Gqi5, Fluo-8 calcium fluorescence; vehicle 0%, full acetylcholine response 100%; activation, % at 3 µM; 360,000 tested, 0.14% active;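 active = activation above the run mean over all test wells plus 3 SD, cut at about 32% in these data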;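 note: peak over basal fluorescence ratio per well then scaled between controls; 0% = DMSO wells and 100% = acetylcholine at EC100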
Target sequence (P08173 whole entry, looked up): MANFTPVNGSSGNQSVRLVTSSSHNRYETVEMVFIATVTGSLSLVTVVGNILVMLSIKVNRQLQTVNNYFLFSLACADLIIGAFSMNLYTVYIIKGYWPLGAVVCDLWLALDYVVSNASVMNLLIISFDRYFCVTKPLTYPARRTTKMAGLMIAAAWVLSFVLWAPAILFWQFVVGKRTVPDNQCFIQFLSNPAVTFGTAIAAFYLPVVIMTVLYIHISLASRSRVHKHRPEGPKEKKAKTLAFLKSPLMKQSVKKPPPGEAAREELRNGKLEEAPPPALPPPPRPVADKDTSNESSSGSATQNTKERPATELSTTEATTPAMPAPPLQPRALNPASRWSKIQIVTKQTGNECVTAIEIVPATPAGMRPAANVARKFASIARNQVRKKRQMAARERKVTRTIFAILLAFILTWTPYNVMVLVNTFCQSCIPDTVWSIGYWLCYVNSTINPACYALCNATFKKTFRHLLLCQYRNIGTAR
M1 PAM parental – nonselective activator or artifact in parental CHO-K1 calcium assay; ATP EC20, Fluo-8 calcium fluorescence; 0% at ATP EC20, 100% at ATP max; activation, % at 3 µM; 360,000 tested, 0.02% active;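 active = activation above the run cutoff, the mean activation of all test compounds plus 3 SD, cut at about 40% in these data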;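 note: peak over basal fluorescence ratio in a 140 s read after ATP addition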
CHO-K1 Ca antag – nonselective inhibitor or artifact in parental CHO-K1 cells; ATP-induced calcium, Fluo-8 fluorescence; inhibition, % at 3 µM; 360,000 tested, 0.6% active; AID 602250;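 active = inhibition above a per-plate cutoff, the plate's mean sample inhibition plus 3 SD, cut at about 24% in these data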;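 note: 0% = DMSO plus EC80 ATP and 100% = DMSO alone without ATP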
CHO-K1 Ca ag – nonselective activator or artifact in parental CHO-K1 cells; Fluo-8 calcium fluorescence; scaled to maximal ATP response, vehicle zero; activation, % at 3 µM; 360,000 tested, 0.48% active; in the data active = activation above about 15%;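 note: untransfected CHO-K1 host cells lacking M1 receptor as counterscreen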
CHRM4 antagonist – antagonists of human muscarinic M4 receptor (CHRM4). AID 624125. inhibition, % at 3 µM. 360,000 tested, 0.73% active. P08173. CHO-hM4 cells, ACh EC80, Fluo-8 calcium fluorescence;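 active = inhibition above its plate's cutoff, the mean inhibition of sample wells plus 3 SD, cut at about 27% in these data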;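 note: 0% = acetylcholine EC80 with DMSO and 100% = DMSO without agonist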
CHRM4 PAM – potentiates acetylcholine response at human M4 receptor | P08173 | activation, % at 3 µM | 360,000 tested, 0.4% active | CHO-K1 hM4/Gqi5, Fluo-8 calcium fluorescence, ACh EC20; 0% = ACh EC20, 100% = maximal ACh | AID 624126;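 active = activation above its plate's cutoff, the mean activation of sample wells plus 3 SD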
The depositor's hits bear a star.

SMILES	M4 ag	M1 PAM parental	CHO-K1 Ca antag	CHO-K1 Ca ag	CHRM4 antagonist	CHRM4 PAM
COC(C[C@H](O)C[C@@H](O)COCc1ccccc1)OC	1	26	-16	1	-4	6
CCNc1nc(NC(C)C)nc(N(C#N)CCOc2ccccc2)n1	-2	1	-6	0	3	2
CC1CC(C)CN(C(=O)COC(=O)c2ccc(N3CCCC3=O)cc2)C1 (stereo not drawn)	3	10	-7	1	-7	9
O=C(c1ccc(O)cc1)c1ccc(O)cc1O	1	4	0	2	10	-7
CCCCN1C(=O)/C(=C/C=C2\Oc3ccccc3N2CC)SC1=S	20	2	22	15*	22	-10
COc1ccc(C(=O)NCC(c2cccs2)N2CCc3ccccc32)c(OC)c1 (stereo not drawn)	4	58*	-32	5	-7	9
CC1CCCCC12NC(=O)N(CC(=O)NCc1ccccc1Cl)C2=O (stereo not drawn)	2	10	-11	0	-6	7
Cc1ccc(C)c(S(=O)(=O)NCc2ccc(C(=O)N3CCCCCC3)cc2)c1	11	20	-8	4	-10	-3
CC(CNC(=O)c1cc(COc2ccc3ncccc3c2)on1)c1ccccc1 (stereo not drawn)	25	-6	18	17*	6	-11
CCNC(=O)C1(C)CCCN(Cc2ccc3ccccc3c2Br)C1 (stereo not drawn)	1	19	-13	1	35*	-12
CN(C)c1ccc(/C=C/C(=O)c2cccnc2)cc1	39*	-8	20	65*	16	-15
CCN(CC)CCNC(=O)c1ccc2c(=O)n(C3CCCC3)c(=S)[nH]c2c1	2	23	-5	3	27*	-27
CCc1cccc(NC(=O)c2ccc(Cn3nc(C)cc3C)o2)c1	0	-12	24*	0	2	-5
O=c1cc(CO)occ1OCc1cccc(F)c1	0	7	-6	0	3	-5
CCN(c1cccc(C)c1)C(C(=O)Nc1ccc(OC)cc1)c1cc2c(cc1[N+](=O)[O-])OCO2 (stereo not drawn)	-3	24	-17	1	5	-9
CC1CCN(S(=O)(=O)c2ccc(NC(=S)NC(=O)c3ccc(Cl)cc3)cc2)CC1	1	-6	-3	1	-2	-4
C=CC[C@@H](CC(=O)N[C@@H](CO)Cc1ccccc1)C(=O)N[C@@H](C)COC(=O)[C@@H](CC=C)Cc1ccc(F)cc1	4	9	-13	1	-10	11
CCOC(=O)c1c(C)[nH]c(C(=O)COC(=O)c2ccccc2NC(=O)c2ccco2)c1C	0	-10	32*	0	13	-5
NCc1csc(Nc2nncc3ccccc23)n1	2	19	-9	0	-6	4
CCN(c1ccccc1)S(=O)(=O)c1ccc(Cl)c(C(=O)OCC(=O)c2[nH]c(C)c(C(C)=O)c2C)c1	5	11	5	5	28*	-37
Cc1[nH]c2ccccc2c1CCNS(=O)(=O)c1ccc(S(N)(=O)=O)cc1	2	5	-6	0	-10	16*
CCCN1C2=C(C(=O)CC(C)(C)C2)C(c2ccc(F)cc2)C2=C1c1ccccc1C2=O (stereo not drawn)	-1	19	-16	0	-4	30*
COc1ccc(C2NC(=O)C(C#N)=C(S)N2c2cccc(C)c2)cc1OC (stereo not drawn)	0	13	3	16*	1	4
COc1ccc(CC(=O)OCC(=O)Nc2ncc(Cl)cc2Cl)cc1OC	2	12	-4	0	27*	11
CCN(C(=O)CN1C(=O)COc2ccc(S(=O)(=O)N3CCCCCC3)cc21)c1cccc(C)c1	10	24	-8	35*	1	-5
SMILES	M4 ag	M1 PAM parental	CHO-K1 Ca antag	CHO-K1 Ca ag	CHRM4 antagonist	CHRM4 PAM
O=C1C=CC(=O)N1c1ccc2c(c1)Cc1cc(F)ccc1-2	8	13	-11	1	37*	-8
CC(=O)Nc1cccc(NC(=O)c2cc([N+](=O)[O-])ccc2N2CCCCC2)c1	3	-4	-3	0	2	-4
CCN1CCN(C(=O)C2CCN(c3nnc(C)c4c(C)n(-c5ccc(C)cc5)nc34)CC2)CC1	10	-4	-1	9	-2	-6
CN(C(=O)COC(=O)C1=COCCO1)C1(C#N)CCCCC1	1	-12	-6	0	-2	13
O=C1CC(=C(c2ccccc2)c2ccccc2)C(=O)N1CCCCN1CCN(c2ccccc2)CC1	0	15	-13	0	34*	-25
Cc1nc2nc(-c3ccccc3)cn2nc1C	1	-12	8	-1	-17	18*
Cc1cc(C(=O)N2CCC2(C)C(=O)O)nn1C(C)(C)C (stereo not drawn)	1	-11	27*	0	-10	3
Cc1ccc(C(=O)OCC2OC3OC(C)(C)OC3C2O)cc1 (stereo not drawn)	0	1	-5	0	11	-2
O=C(/C=C/c1cccc(O)c1)c1cccnc1	3	12	-8	1	11	-10
OCCC1CN(Cc2nc(-c3ccccc3)cs2)CCN1C1CCCC1 (stereo not drawn)	1	12	-6	0	53*	-57
Cc1nc2sccn2c(=O)c1S(=O)(=O)N1CCN(c2ccccc2)CC1	0	11	10	0	61*	-17
OCCCNc1ncnc2c1[nH]c1ccccc12	0	3	-10	0	0	-2
Nn1c(C2COc3ccccc3O2)n[nH]c1=S (stereo not drawn)	0	-8	-2	0	-15	8
O=C(Nc1ccc(N2CCN(C(=O)c3ccc(Cl)cc3)CC2)cc1)c1ccc2c(c1)OCCO2	6	16	-6	8	8	-9
O=C(COc1coc(CN2CCCc3ccccc32)cc1=O)Nc1cccc([N+](=O)[O-])c1	4	-4	2	1	-4	-2
Nc1c(C(=O)c2ccc(Cl)cc2)sc2nsc(SCCN3CCOCC3)c12	4	4	-6	5	1	-3
CC(C)Cn1c(N)c(C(=O)COC(=O)/C=C/c2ccccc2)c(=O)n(C)c1=O	20	-1	28*	14	13	-6
N#CC1(NC(=O)COC(=O)C2=COCCO2)CCCCC1	113*	12	-12	19*	7	4
CCOC(=O)[C@H]1[C@H]2COc3ccc(OC)cc3[C@@H]2N2C(=O)CN(Cc3ccc(F)cc3)C(=O)[C@@]12C	6	13	-11	2	42*	-16
O=C(COC(=O)c1cc(S(=O)(=O)N2CCCC2)ccc1O)Nc1ccc(S(=O)(=O)N2CCOCC2)cc1	4	24	-14	1	15	37*
